Reference: paper PMC10726135, “HNF4α isoforms regulate the circadian balance between carbohydrate and lipid metabolism in the liver”
The full ranking holds about 18,000 sequences; the median of “log2 normalized intensity” is about 0.39, and the highest 2% start at about 6.6. Only a selection was taken, and the highest values are over-represented in it overall.

These sequences were tested against T1, HNF4alpha2 (COS-7 nuclear extract) (Homo sapiens, UniProt P41235 1-474) (assay: protein-binding microarray; COS-7 nuclear extract on double-stranded Agilent 4x180k PBM; binding buffer, salt, pH and temperature not given in the material; high values mean tight binding). Settings: chain copies: 2; label: 3' end of strand 1 on the slide; dsDNA, one strand shown.
T1 sequence: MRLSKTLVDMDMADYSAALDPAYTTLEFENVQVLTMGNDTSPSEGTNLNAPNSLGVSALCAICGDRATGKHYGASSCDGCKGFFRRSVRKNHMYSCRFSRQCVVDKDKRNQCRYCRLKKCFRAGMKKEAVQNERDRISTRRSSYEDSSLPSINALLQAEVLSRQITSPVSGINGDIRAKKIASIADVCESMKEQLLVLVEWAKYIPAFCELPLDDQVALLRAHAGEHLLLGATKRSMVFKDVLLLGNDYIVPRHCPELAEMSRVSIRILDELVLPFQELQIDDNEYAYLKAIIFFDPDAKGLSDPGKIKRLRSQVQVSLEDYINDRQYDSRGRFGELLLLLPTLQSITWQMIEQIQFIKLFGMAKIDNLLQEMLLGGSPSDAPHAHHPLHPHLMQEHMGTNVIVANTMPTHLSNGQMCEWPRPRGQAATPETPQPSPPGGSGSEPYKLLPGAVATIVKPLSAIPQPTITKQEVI
In short: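 Binding signal is the background-corrected, normalized gProcessedSignal calculated by Agilent software. It was measured by applying nuclear extracts of COS-7 cells transiently transfected with a human HNF4α isoform expression vector to a custom Agilent SurePrint G3 4x180k array of ~44,000 double-stranded ~60-nt test sequences in quadruplicate, then imaging bound HNF4α on an Agilent G2565CA scanner at 2-µm resolution.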
“CACTGTTGCCCCTTCCAAAGTCCACCTCAAGCCTAGGGAGATTAGAGTATCGGTCGA” gave a binding signal of 4.43 log2 normalized intensity.
Work on “GTTATGAGTCTGTTGTCTAACATTTTTGACGCCTAGGGAGATTAGAGTATCGGTCGA” yielded a binding signal of 0.629 log2 normalized intensity.
“TGTCACACTGGCCTTTGCCCTCGCTGGCGGGCCTAGGGAGATTAGAGTATCGGTCGA” gave a binding signal of 4.25 log2 normalized intensity.
With “TGGGTTCTTGCCCTTTGGTCTGGAACACAGGCCTAGGGAGATTAGAGTATCGGTCGA” the binding signal was 3.31 log2 normalized intensity.
With “GTGAGGCATCTGGACCATTGCTGACCTTGCGCCTAGGGAGATTAGAGTATCGGTCGA” the binding signal was 3.01 log2 normalized intensity.
“AAGCATTTGGAGATTGCCACCTTGGTGAGAGCCTAGGGAGATTAGAGTATCGGTCGA” was tested, and the binding signal was 0.715 log2 normalized intensity.
“AGACTTTTTTTTTCTTAATTGCCCTTTGCCGCCTAGGGAGATTAGAGTATCGGTCGA” gave a binding signal of 4.26 log2 normalized intensity.
Work on “AGTTTGCCACGGTCAGCAATGTGGACTTTGGCCTAGGGAGATTAGAGTATCGGTCGA” yielded a binding signal of 6.18 log2 normalized intensity.
Work on “TTCAGCCATTTTATGACCATGAGGTGACGGGCCTAGGGAGATTAGAGTATCGGTCGA” yielded a binding signal of 1.6 log2 normalized intensity.
With “ATTCTCTTATCTACTTTAAGATTTGACCCTGCCTAGGGAGATTAGAGTATCGGTCGA” the binding signal was 5 log2 normalized intensity.
For “TTTCCCTGGTCGACCTCCCCGTCACCCTCCGCCTAGGGAGATTAGAGTATCGGTCGA”, the binding signal was 4.15 log2 normalized intensity.
“TGCACATTCCCTCCAGCAGGGGATGCCCTTGCCTAGGGAGATTAGAGTATCGGTCGA” gave a binding signal of 2.38 log2 normalized intensity.
Sequence “GGACTTGATCCATTCTACCCCTGTGGTTGAGCCTAGGGAGATTAGAGTATCGGTCGA” has a binding signal of 2.25 log2 normalized intensity.
“AGATTACTTCAAGGCTGGAGTTCACTCCCAGCCTAGGGAGATTAGAGTATCGGTCGA” gave a binding signal of -0.354 log2 normalized intensity.
In the case of “AGATTCGGTGAGGGATTGTTTAGGTACAAAGCCTAGGGAGATTAGAGTATCGGTCGA”, the binding signal is reported as 1.53 log2 normalized intensity.
Work on “CCTCTGCATTTGCTCCCTGACTTGGTTTACGCCTAGGGAGATTAGAGTATCGGTCGA” yielded a binding signal of 1.67 log2 normalized intensity.
Sequence “ATCCACCCATCCAAAGGTCAGCAATCTCAAGCCTAGGGAGATTAGAGTATCGGTCGA” has a binding signal of 2.93 log2 normalized intensity.
With “TTGCCCCTTTGACCCTCGGGCCTCCCTAGAGCCTAGGGAGATTAGAGTATCGGTCGA” the binding signal was 3.97 log2 normalized intensity.
For “TCCCTTGCTCCACCCTTCTATCCCCTTATCGCCTAGGGAGATTAGAGTATCGGTCGA”, the binding signal was 2.8 log2 normalized intensity.
Work on “TCAGAGCAGGTGAACGACTTGACAAAGGTCGCCTAGGGAGATTAGAGTATCGGTCGA” yielded a binding signal of 3.22 log2 normalized intensity.
Sequence “GTATCTCTTCGCCTTGCTTATCTGGGAGGGGCCTAGGGAGATTAGAGTATCGGTCGA” has a binding signal of -0.214 log2 normalized intensity.
“GAGGACTTTGGCCTTTTGTGAGATATGGACGCCTAGGGAGATTAGAGTATCGGTCGA” gave a binding signal of 3.45 log2 normalized intensity.
“AGTGAAGGTTCAGTGAAGTAGTGTGTATGAGCCTAGGGAGATTAGAGTATCGGTCGA” showed a binding signal of 2.27 log2 normalized intensity.
Work on “CCCAGGTCCAGCCTTTGGGCAGGGGCATCCGCCTAGGGAGATTAGAGTATCGGTCGA” yielded a binding signal of -0.72 log2 normalized intensity.
“TCGGAATGTCTGGGCAAAGGGGAGGTTATCGCCTAGGGAGATTAGAGTATCGGTCGA” showed a binding signal of 0.29 log2 normalized intensity.
Sequence “CTGAGATAGTCATTCTTCTACAGTGTTTACGCCTAGGGAGATTAGAGTATCGGTCGA” has a binding signal of 0.901 log2 normalized intensity.
“CCCCCTTTTGCTTTCCGTTAGGCTACAGTGGCCTAGGGAGATTAGAGTATCGGTCGA” was tested, and the binding signal was 1.03 log2 normalized intensity.
“GGTGTAAGCTCTGGAGTCCAAAGGTCAGCAGCCTAGGGAGATTAGAGTATCGGTCGA” showed a binding signal of 8.34 log2 normalized intensity.
“CCAGATGATCTTTACCCTGGAATGCTGTTAGCCTAGGGAGATTAGAGTATCGGTCGA” showed a binding signal of 1.33 log2 normalized intensity.
“CTTACTTGGCCTGTTTGCTGAAGGCCATGCGCCTAGGGAGATTAGAGTATCGGTCGA” gave a binding signal of 0.0452 log2 normalized intensity.
“AATTTTTTTTTCTTATCTCACTGGATGTGTGCCTAGGGAGATTAGAGTATCGGTCGA” was tested, and the binding signal was 2.22 log2 normalized intensity.
In the case of “GCCAGGACAAAGGTCCTGTGGCCTGGGGAGGCCTAGGGAGATTAGAGTATCGGTCGA”, the binding signal is reported as 0.557 log2 normalized intensity.
Work on “GAACTCTGACCTTTGCCCCCAGCCTCTCACGCCTAGGGAGATTAGAGTATCGGTCGA” yielded a binding signal of 8.72 log2 normalized intensity.
“TTTCTTAATTGCCCTTTGCCCTTTGCCCAAGCCTAGGGAGATTAGAGTATCGGTCGA” was tested, and the binding signal was 8.01 log2 normalized intensity.
For “GCTGCCGCAGATCCCCGCTCCCCTCCCCCAGCCTAGGGAGATTAGAGTATCGGTCGA”, the binding signal was 6.45 log2 normalized intensity.
With “GCCATGGACTGCTGACCTTTGAACCCTGAGGCCTAGGGAGATTAGAGTATCGGTCGA” the binding signal was 10.1 log2 normalized intensity.
With “GGGTCATGGAGCTGGAGGGCAAAGGTCAGAGCCTAGGGAGATTAGAGTATCGGTCGA” the binding signal was 7.97 log2 normalized intensity.
For “TGCAAGTTACCTTGGGGTCAAAGTACATCCGCCTAGGGAGATTAGAGTATCGGTCGA”, the binding signal was 8.65 log2 normalized intensity.
Sequence “CCTTTTTTGAAGGTTAAAGTCCATTTTTGAGCCTAGGGAGATTAGAGTATCGGTCGA” has a binding signal of 6.53 log2 normalized intensity.
Sequence “AAAAAATTACTGACCCTTGCACTGTAAGATGCCTAGGGAGATTAGAGTATCGGTCGA” has a binding signal of 3.49 log2 normalized intensity.
Work on “CCCTTTGCACATGCCCCTCCCAGGGACACAGCCTAGGGAGATTAGAGTATCGGTCGA” yielded a binding signal of 3.12 log2 normalized intensity.
“GAACTTTGACTTATTTAGTAGTGGCAAGAGGCCTAGGGAGATTAGAGTATCGGTCGA” gave a binding signal of 2.7 log2 normalized intensity.
